# MCF10A rerep = A quantitative high throughput screen for small molecules that induce DNA re-replication in MCF 10a normal breast cells. Potency, µM (doses to about 46.1 µM), most hits filed as activators. actives 2.9% (n = 350,000). AID 624296, 2012. MCF 10A DNA re-replication, Hoechst nuclear intensity, 48 h; also: nearly all actives have a fitted effect of over 50% in size
# Chronic BCR inh = qHTS Assay to Find Inhibitors of Chronic Active B-Cell Receptor Signaling | ABC-DLBCL IkBa-CBG/CBR reporter, luminescence ratio, 4 h | Potency, µM (top dose mostly 46.1 µM), usual class: inhibitors | actives 0.05% (n = 340,000) | AID 493014, 2011; active = well fitted inhibition curve with a large enough effect in the signal ratio, with a control signal flat, not every such curve was filed as active; inconclusive = small, poorly fitted or top-dose-only effect, or effect the other way, or a change in a side signal; the % refers to the signal ratio
#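 Doxycycline induced both beetle luciferases in TMD8 lymphoma cells; IKK-driven degradation limits the IkappaBalpha-fused green signal, while red luminescence normalises for cell number and nonspecific effects. Compounds tested up to 46 uM, 4 hrs.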
# SW480 rereplic = A quantitative high throughput screen for small molecules that induce DNA re-replication in SW480 colon adenocarcinoma cells | SW480 DNA re-replication, Hoechst DNA content imaging, 48 h | Potency, µM (series often up to 46.1 µM), actives largely listed as activators | actives 1.8% (n = 340,000) | AID 624297, 2012; also: nearly all actives have a fitted effect of over 55% in size
#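 First, 250 cells per well were seeded. Next, compound or vehicle (23 nL) was pinned in, plates sat 48 hr at 37 C. Finally Hoechst was added for 40 min before fluorescence scanning.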
# TDP1 cell CPT = qHTS for Inhibitors of human tyrosyl-DNA phosphodiesterase 1 (TDP1): qHTS in cells in presence of CPT | chicken DT40 Tdp1-/-;hTDP1 cells + 20 nM CPT, ATP luminescence, 48 h | Potency, µM (titrated, usually from 46.2 µM), usual class: inhibitors | actives 12% (n = 420,000); also: nearly all actives have a fitted effect of over 55% in size
#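 Chicken DT40 Tdp1-/- cells complemented with human TDP1, 400 cells/well, exposed to compounds plus 20 nM camptothecin for at least 48 h at 37 C; viability read as ATP content by CellTiter-Glo luminescence.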
# IL-1B inflam inh = qHTS for Inhibitors of Inflammasome Signaling: IL-1-beta AlphaLISA Primary Screen; THP-1 LPS/ATP IL-1B secretion, AlphaLISA, 16 h; stronger effect = lower value; actives 4.7% (n = 360,000); activity change, % at 57.5 µM; in the data active = activity change below about -50%; inconclusive = mostly about -30% to -49%
#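 THP-1 cells pretreated 1 hr with compounds (up to 57.5 uM final), then stimulated with LPS (250 ng/mL final) plus ATP (1.25 mM final); secreted IL-1B measured by AlphaLISA after 16 hr, decreased signal indicating inhibition.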
# DT40 TDP1 no CPT = qHTS for Inhibitors of human tyrosyl-DNA phosphodiesterase 1 (TDP1): qHTS in cells in absence of CPT; actives 15% (n = 420,000); AID 686978, 2013; DT40 Tdp1-/- hTDP1 cells, no CPT, ATP luminescence, 48 h; Potency, µM (titrated, usually from 46.2 µM), hits mostly inhibitors; also: nearly all actives have a fitted effect of over 55% in size
#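 Compound effects on proliferation are scored in DT40 Tdp1-/-;hTDP1 cells in the absence of CPT. ATP levels (CellTiter-Glo luminescence) are recorded after a ≥48 hr, 37 °C incubation.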
# Numbers stand for hits; 0 = inactive; ? = inconclusive; - = not tested or not shown; [ ] = another dose, or the depositor's remark. Compounds with a hit are over-represented: about 19% of the library has one in this group of screens. Unless noted, calls follow the shape of the dose curve; as a rule, active = well fitted curve in the direction sought with a large enough effect; inconclusive = small, poorly fitted or top-dose-only effect, or another doubt; inactive = no such curve, though single readings can be large; an effect the other way counts as inactive or inconclusive.
SMILES,MCF10A rerep,Chronic BCR inh,SW480 rereplic,TDP1 cell CPT,IL-1B inflam inh,DT40 TDP1 no CPT
Cc1ccc(SCC(=O)c2c(C)nc3cc(C)ccn23)cc1,?,0,0,?,0,?
CCOC(=O)N1CCN(Cc2nc3cc(NC(=O)C(C)C)ccc3n2C)CC1,0,0,0,0,0,0
Cc1ccc(C)c(N(CC(=O)NCc2ccco2)C(=O)CCC(=O)Nc2nccs2)c1,0,0,0,0,-,0
C(=C\c1ccccc1)/CSc1nnc(-c2ccccn2)n1Cc1ccco1,7.9µM,?,21µM,2.6µM,0,2.9µM
COc1cc(/C=C/C(=O)OCC(=O)Nc2c(C)n(C)n(-c3ccccc3)c2=O)cc(OC)c1OC,0,0,0,0,0,0
CCn1c(O)c(N=Nc2ccc3ccccc3n2)c2ccccc21,0,?,0,?,?,23.1µM
COc1cc2c(c(OC)c1OC)-c1ccc(OC)c(=O)cc1C(NC(=O)c1ccccc1)CC2 (centres undefined),?,-,0.021µM,0.0092µM,0,0.018µM
Cc1ccccc1-n1nnnc1SCC(=O)c1c(N)n(C2CC2)c(=O)[nH]c1=O,0,0,0,?,0,?
c1ccc(N2CCN(c3cccc(-c4cc5ccccc5s4)n3)CC2)nc1,-,-,-,0,0,0
COc1cc2c(cc1NC(=O)COC(=O)c1ccccc1)oc1ccccc12,-,0,-,-,-,-
O=C(Cc1cccs1)Nc1ccccc1-c1nc2ccccc2[nH]1,13µM,0,12µM,?,0,?
COc1cc(S(=O)(=O)NCc2ccncc2)c(OC)cc1Br,0,0,0,?,0,13µM
COc1ccc(CN2CCCC(Cn3cc(C(=O)N4CCCC4)nn3)C2)c(O)c1 (centres undefined),-,-,-,0,-,0
CCOc1ccc2nc(SCC(=O)NC3CCCCC3)[nH]c2c1,0,0,0,0,0,?
Cc1nc2ccc(N=NN(C)C)cc2[nH]1,0,?,0,0,0,0
COc1ccccc1CN1CCCC2(CCN(C(=O)c3cccn3C)CC2)C1,-,-,-,0,-,0
Cc1ccc(O)c(N=CC2=C(O)c3ccccc3C2=O)c1,?,?,?,?,0,23.1µM
COc1ccc(-c2nc3sc(CCNC(=O)C(=O)Nc4ccc(C)c(F)c4)c(C)n3n2)cc1,-,?,-,0,-,0
COC(=O)c1ccc(C(c2c(C)[nH][nH]c2=O)c2c(C)[nH][nH]c2=O)cc1,0,0,0,0,0,0
O=C(NCc1ccc(Cl)cc1)[C@@H]1CCCN1S(=O)(=O)c1ccc(Cl)cc1,0,0,0,?,0,?
CCCc1nc(SCC(=O)c2ccc(OC)cc2)c2ccccc2n1,?,?,0,?,-90,?
CCC(C(=O)N1CCN(c2cc(Cl)ccc2C)CC1)n1nc(C)c2sc3ccccc3c2c1=O (centres undefined),-,-,-,0,-,0
O=C(CN(c1cccc(C(F)(F)F)c1)S(=O)(=O)c1ccccc1)Nc1cccc(Cl)c1,-,?,-,16µM,-,15µM
COc1ccc(-c2nc3ccc(N4CCCC4)cc3c(=O)[nH]2)cc1OC,23µM,?,11µM,13µM,0,21µM
COc1cc(OC)c(NS(=O)(=O)c2cc3[nH]c(=O)c(=O)[nH]c3cc2C)cc1Cl,0,0,0,0,0,0
SMILES,MCF10A rerep,Chronic BCR inh,SW480 rereplic,TDP1 cell CPT,IL-1B inflam inh,DT40 TDP1 no CPT
Clc1ccc(SCCN2CCNCC2)cc1,?,0,0,?,0,18µM
CN=C1c2cc3cc(OC)ccc3n2CCN1Cc1ccccc1,21µM,0,11µM,3.3µM,-91,2.9µM
Cn1cccc/c1=N\c1cccc[n+]1C,0,?,?,1.5µM,0,1µM
COc1ccc(Cl)cc1NC(=S)NCc1cccs1,0,?,0,0,0,0
O=C(NC1CCCCCCC1)c1cc(COc2ccc3ncccc3c2)on1,0,0,0,3.7µM,?,4.6µM
Cc1ccc(NC(=O)C2CCN(c3ncnc4c3nc3n4CCCCC3)CC2)cc1Cl,14.6µM,?,?,?,?,?
CCOC(=O)c1ccc(CN(Cc2ccc(F)cc2)S(=O)(=O)c2ccc(F)c(C(=O)Nc3ccc(Cl)cc3F)c2)cc1,-,0,-,0,-,0
CCCCCCCCNCCS(=O)(=O)NCc1ccccc1OC,0,-,0,0,?,0
CCNc1ccc(C(=O)NN=C2CCCC2)cc1[N+](=O)[O-],0,?,0,0,0,0
COc1ccc(Nc2nc(-c3sc(C)nc3C)cs2)cc1,?,?,1.46µM,1.16µM,0,1.16µM
CN(C)CCCNc1nccc(N2CCN(C)CC2)n1,-,-,-,0,-,0
COc1cccc(Cn2c(NCc3ccco3)nc3c2c(=O)n(C)c(=O)n3C)c1,0,0,0,1.84µM,0,1.46µM
Oc1ccc(/C=N/N2CCN(C3c4ccccc4-c4ccccc43)CC2)cc1,?,0,0,0,-64.1,0
COC(=O)[C@@]12C[C@@H](CC(=O)NCc3ccccc3)C(=O)N(Cc3cccc4ccccc34)C1=CCC(C)(C)C2,-,-,-,?,-82.8,18.4µM
Cc1ccc(CN(C(=O)COc2ccc(Cl)c(C)c2)c2ccccn2)o1,-,-,-,?,-,14.6µM
Cc1cc(Cl)ccc1NC(=S)NCCC(c1ccccc1)c1ccccc1,13µM,?,0[9.22 µM],16µM,0,16µM
O=Cc1ccc(OCC(=O)NC(=O)NC2CCCCC2)cc1,0,0,0,?,0,?
Cc1cc(C)c(NC(=S)NC(NC(=O)c2ccccc2)C(Cl)(Cl)Cl)c(C)c1 (centres undefined),0,?,?,?,-74.8,5.8µM
O=C(Nc1ccc(Cl)c([N+](=O)[O-])c1)ONC1=NCCCCC1,0,?,0,?,-53,13µM
Cc1ccc2c(c1)CN(CCNC(=O)c1n[nH]c3c1CCCC3)CC(C)O2 (centres undefined),-,-,-,?,-,0
CC1CCC(NC(=O)CSc2nncs2)CC1 (centres undefined),0,?,0,0,0,0
Oc1cccc(/C=N\Nc2nncc(-c3ccccc3)n2)c1,?,?,0,?,-62,?
O=C1OC(c2ccccc2)(c2ccc3cc(O)ccc3c2)c2ccccc21 (centres undefined),?,-,?,21µM,?,?
O=C(NCc1ccncc1)C1CCCN(S(=O)(=O)c2cc(Cl)ccc2Cl)C1 (centres undefined),0,0,0,?,0,16µM
COCCn1c(CNC(=O)c2ccc(C)cc2)nc2cccnc21,-,-,-,0,-,0
CCC1=NN(C(=O)c2ccc(Br)cc2)C(O)(c2ccccc2)C1 (centres undefined),?,?,0,5.8µM,0,6.51µM

# Source: PubChem BioAssay (National Center for Advancing Translational Sciences (NCATS))
